Assay [1] in a line: qHTS for Inhibitors of Plasmodium falciparum (7G8) proliferation (AID 504316). Also: nearly all actives have a fitted effect of over 65% in size. Also: potency is read from the fitted curve at half-maximal effect. Put shortly:
(§1)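 Erythrocytes infected with P. falciparum line (0.3% parasitemia, 2.5% hematocrit final) incubated with compounds 72 h at 37 °C, 5% CO2; SYBR Green lysis buffer added, fluorescence read next day. Normalized to 0.29 uM artemisinin and DMSO.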
(In general: In qHTS, concentration-response curves come from the screen itself.)

A short description of assay [2]: qHTS for Inhibitors of Plasmodium falciparum (CP250) proliferation (AID 504320). Also: potency is read from the fitted curve at half-maximal effect. Put shortly:
as §1

In assay [3] the target is Atrial natriuretic peptide receptor 1 (Homo sapiens) (UniProt P16066). The experiment in a line: Natriuretic polypeptide receptor (hNpr1) antagonism - Pilot CMLD screen (AID 1347052; calls by dose curve;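 also: HEK293 cells with hNpr1 stimulated by hNppA peptide at 0.1 nM; cGMP level read as GloSensor luciferase luminescence after agonist stimulation; series mostly up to about 9.2 µM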).
Sequence of Atrial natriuretic peptide receptor 1 (Homo sapiens) (P16066 whole entry, looked up): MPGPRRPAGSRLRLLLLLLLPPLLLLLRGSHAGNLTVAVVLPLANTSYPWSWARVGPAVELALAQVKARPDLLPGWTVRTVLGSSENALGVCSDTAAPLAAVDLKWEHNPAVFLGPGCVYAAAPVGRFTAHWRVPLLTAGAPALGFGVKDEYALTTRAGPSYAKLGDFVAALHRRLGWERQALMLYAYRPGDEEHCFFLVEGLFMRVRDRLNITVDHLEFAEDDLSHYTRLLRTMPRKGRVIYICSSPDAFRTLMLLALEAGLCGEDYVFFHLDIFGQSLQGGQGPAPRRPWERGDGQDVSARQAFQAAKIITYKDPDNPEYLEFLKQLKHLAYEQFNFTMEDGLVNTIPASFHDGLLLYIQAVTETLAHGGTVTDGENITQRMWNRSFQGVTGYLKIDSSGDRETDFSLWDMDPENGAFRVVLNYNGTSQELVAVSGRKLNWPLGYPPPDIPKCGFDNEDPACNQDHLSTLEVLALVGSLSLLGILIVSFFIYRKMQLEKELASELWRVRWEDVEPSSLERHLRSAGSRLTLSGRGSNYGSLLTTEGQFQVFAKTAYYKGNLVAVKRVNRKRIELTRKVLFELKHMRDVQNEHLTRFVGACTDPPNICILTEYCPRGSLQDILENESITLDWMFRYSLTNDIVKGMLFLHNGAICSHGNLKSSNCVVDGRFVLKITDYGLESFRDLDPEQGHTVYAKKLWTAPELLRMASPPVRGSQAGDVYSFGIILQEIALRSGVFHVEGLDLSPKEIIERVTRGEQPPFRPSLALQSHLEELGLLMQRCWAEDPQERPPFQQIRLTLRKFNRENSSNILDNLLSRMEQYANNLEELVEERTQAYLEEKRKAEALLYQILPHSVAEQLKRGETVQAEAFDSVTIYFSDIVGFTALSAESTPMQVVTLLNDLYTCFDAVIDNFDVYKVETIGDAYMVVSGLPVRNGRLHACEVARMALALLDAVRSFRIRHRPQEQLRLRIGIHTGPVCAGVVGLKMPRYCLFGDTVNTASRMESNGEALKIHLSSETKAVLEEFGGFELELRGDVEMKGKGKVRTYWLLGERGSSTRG
Assay [4] is described as follows: qHTS for Inhibitors of Plasmodium falciparum (HB3) proliferation (AID 504318). Also: nearly all actives have a fitted effect of over 60% in size. Also: potency is read from the fitted curve at half-maximal effect. Put shortly: as §1

Among the data in PubChem BioAssay (NCATS) are Potency values, retold here.

“And” between values parts separate entries of the source, which are not always exact repeats. Equal values may be shown once. Results filed as inconclusive are left out. More than one record can exist for a structure, and the calls need not agree. The source made the active and inactive calls. Unless noted, calls follow the shape of the dose curve; as a rule, active = well fitted curve in the direction sought with a large enough effect; inconclusive = small, poorly fitted or top-dose-only effect, or another doubt; inactive = no such curve, though single readings can be large; an effect the other way counts as inactive or inconclusive.

In the case of `COC(=O)C12C[C@@H](C)C3C(C)C(c4ccccc4C31)N2C(=O)C(F)(F)F` (some centres not stated), the Potency entry in assay [1], in assay [2] and in assay [3] was “inactive” throughout.

As to `COc1ccc(-c2nc3c(c4c2C[C@H](c2ccccc2)OC4)CN(C(=O)N[C@@H](C)C(=O)OC(C)C)CC3)c(C)c1`, the Potency was 1510 nM (active) in assay [1] and 1650 nM (active) in assay [4]. For the same compound, the Potency entry in assay [2] and in assay [3] was “inactive” in each case.

Consider `CC(Nc1oc(-c2ccccc2)nc1C(C)(C)C)c1ccccc1` (configuration not stated), for which the Potency entry in assay [1], in assay [2] and in assay [3] was “inactive” throughout.

As to `O=C1c2ccccc2C(=O)N1CCCC[C@]12Cc3ccccc3[C@H](O1)c1c(c3ccccc3oc1=O)O2`, the values for the Potency in assay [1] and in assay [2] were 1510 nM (active) and 1690 nM (active), respectively. Further, the Potency entry in assay [3] is “inactive”.

As to `C[C@@H]1CC[C@H]2C(=O)N(Cc3ccc(Cl)cc3)C[C@@H](O)CN2[C@H]1c1cccc(Br)c1`, the Potency in assay [1] is 1510 nM (active). The Potency result in assay [2] and in assay [3] was “inactive” in each case.

With `CC1(C)CC(=O)C2=C(C1)O[C@@]1(CCCCN3C(=O)c4ccccc4C3=O)Cc3cc(C#N)ccc3[C@H]2O1`, the Potency in assay [1] was 1690 nM (active). Further, the Potency result in assay [2] and in assay [3] was “inactive” throughout.

With `CC(C)OC(=O)[C@H](C)NC(=O)N1CCc2nc(COc3ccccc3)c3c(c2C1)CO[C@@H](C)C3`, the Potency in assay [1] was 1350 nM (active); in assay [4], 2620 nM (active). Also, the Potency result in assay [2] and in assay [3] was “inactive” each time.

In the case of `COC(=O)C1=C(C)N(Cc2ccccc2)C(=NCCc2c[nH]c3ccccc23)NC1c1ccc(Br)cc1` (configuration not stated), the Potency result in assay [1], in assay [4], in assay [2] and in assay [3] was “inactive” each time.

In the case of `Brc1ccc2c(c1)c1cc(Br)ccc1n2CC1CO1` (configuration not stated), in assay [1], the Potency was 1690 nM (active). Further, the Potency entry in assay [2] and in assay [3] was “inactive” each time.

Regarding `COc1cc2c(cc1OC)[C@@H]1O[C@](CCCCN3C(=O)c4ccccc4C3=O)(C2)Oc2cc(C)n(Cc3ccccc3)c(=O)c21`, the figures for the Potency in assay [1], in assay [4] and in assay [2] were 1510 nM (active), 1690 nM (active) and 1690 nM (active), respectively. For the same compound, in assay [3], the Potency entry is “inactive”.

`C[C@H]1CC[C@H]2C(=O)N(Cc3ccc(Cl)cc3)C[C@@H](O)CN2[C@H]1c1ccc(Br)cc1`: the Potency in assay [1] is 1690 nM (active). The Potency result in assay [2] and in assay [3] was “inactive” each time.

`N#Cc1ccc2c(c1)C[C@]1(CCCCN3C(=O)c4ccccc4C3=O)Oc3c(c(=O)oc4ccccc34)[C@H]2O1`: the Potency in assay [1] is 1510 nM (active). Further, the Potency entry in assay [2] and in assay [3] was “inactive” throughout.

On to `CC(C)=CCN1C(=O)[C@@]2(CC(C)=CC[C@@H](COc3ccccc3)O2)c2ccccc21`, for which the Potency in assay [1] was 2690 nM (active). Further, the Potency entry in assay [2] and in assay [3] was “inactive” in each case.

Take `C=CCC12OC3(OC)CC1[C@H](C)[C@@H](c1ccccc1)C2[C@]3(O)CC=C` (some centres not stated): the Potency result in assay [1], in assay [4], in assay [2] and in assay [3] was “inactive” each time.

Take `C=CCNC(=O)N1C2=NC(C(=O)OC)=C(C(=O)OC)[C@@H]3N(C)c4ccccc4[C@]23C[C@H]1CO`: the Potency result was “inactive and 1.69 µM (active)” in assay [1]; “inactive and 2.94 µM (active)” in assay [4]. Besides, the Potency entry in assay [2] and in assay [3] was “inactive” each time.

Turning to `CCN1C(=NCc2cc(OC)c(OC)c(OC)c2)NC(c2cccc(F)c2)C(C(=O)OC)=C1C` (configuration not stated), the Potency in assay [1] is 849 nM (active). The Potency result in assay [2] and in assay [3] was “inactive” in each case.

Regarding `COC(=O)C1=C(C(=O)OC)[C@@H]2N(C)c3ccccc3[C@@]23CCC(=O)N(CC(C)C)C3=N1`, the Potency entry in assay [1], in assay [2] and in assay [3] was “inactive” throughout.

For `COC(=O)CC1OC1[C@H](C)[C@@H](OC)C(C)C` (some centres not stated), the Potency in assay [1] was 1690 nM (active). In addition, the Potency result in assay [2] and in assay [3] was “inactive” each time.

Turning to `C=CCOCCC=C1c2ccccc2[C@@H](OC)[C@@H]1C`, the Potency in assay [1] was 1510 nM (active). For the same compound, the Potency result in assay [2] and in assay [3] was “inactive” in each case.

`C[C@@H]1CC2=CCCC2[C@]2(O1)C(=O)N(CC1CC1)c1cccc(Br)c12` (some centres not stated): the Potency entry in assay [1], in assay [4], in assay [2] and in assay [3] was “inactive” throughout.

Turning to `CC1(C)CC(=O)C2=C(C1)O[C@@]1(CCCCN3C(=O)c4ccccc4C3=O)Cc3c(ccc4ccccc34)[C@H]2O1`, in assay [1], the Potency was 1510 nM (active). Further, the Potency result in assay [2] and in assay [3] was “inactive” throughout.

For the compound `COC(=O)C1=C(C(=O)OC)[C@@H]2N(Cc3ccccc3)c3ccccc3[C@@]23CCC(=O)N(CCc2ccccn2)C3=N1`, the Potency in assay [1] was 1510 nM (active). Further, the Potency result in assay [2] and in assay [3] was “inactive” in each case.

Regarding `COc1ccc2c(c1)O[C@@H](c1ccc3c(c1)OCO3)[C@H](OC(=O)Nc1cc(OC)c(OC)c(OC)c1)C2=O`, the Potency in assay [1] was 1690 nM (active). Besides, the Potency entry in assay [2] and in assay [3] was “inactive” each time.

In the case of `COC(=O)N[C@@H](C=Cc1ccccc1)[C@@H](C)[N+](=O)[O-]`, the Potency entry in assay [1], in assay [4], in assay [2] and in assay [3] was “inactive” in each case.

Regarding `COC(=O)C1=C(C)N(Cc2ccccc2)C(=S)NC1c1cccc(C(F)(F)F)c1` (configuration not stated), the Potency entry in assay [1], in assay [4], in assay [2] and in assay [3] was “inactive” each time.

Regarding `N#Cc1ccc2c(c1)C[C@]1(CCCCN3C(=O)c4ccccc4C3=O)Oc3c(c(=O)oc4ccc(F)cc34)[C@@H]2O1`, in assay [1], the Potency is 1510 nM (active). Moreover, the Potency entry in assay [2] and in assay [3] was “inactive” in each case.
